# Results from PubChem BioAssay AID720518 (National Center for Advancing Translational Sciences (NCATS), 2013).
# Inconclusive results are not listed. The source made the active and inactive calls. The call rests on the fitted dose curve.
# Test: qHTS for Inhibitors of Cell Surface uPA Generation: Wild-type Protective Antigen (WT-PrAg) Counterscreen for Cherry-picked Compounds; on activity (protection): 0% is about no effect
# Settings: cells, WT protective antigen toxicity counterscreen; series mostly up to 115 µM; activity (protection): at the top concentration
# Potency means the concentration at half of the fitted maximal effect.
SMILES,activity (protection),Potency
OC(COc1ccc(Br)cc1)CN1CCN(c2ccccc2)CC1 (stereo not given),-0.779% (inactive),
CCCNC(=O)COc1coc(CN2CCN(c3ccccc3OC)CC2)cc1=O,-0.447% (inactive),
COc1ccc([C@H]2CC(=O)C=C(c3ccc(CNC(=O)OC(C)(C)C)cc3)C2)cc1,-1.05% (inactive),
CCOc1ccccc1CN1CCCC(CNS(=O)(=O)c2ccc(OC)cc2)C1 (stereo not given),-1.27% (inactive),
COc1ccc(C(=O)CC(=O)C(=O)Nc2ccccc2)cc1,-2.05% (inactive),
N#Cc1ccccc1Sc1ccccc1C(=O)Nc1ccc(Br)cc1,-1.71% (inactive),
CCCCOc1ccc(S(=O)(=O)N2CCCCC2)cc1,-0.111% (inactive),
O=C(NCCCn1cccn1)C1CCC(=O)N(Cc2ccccc2F)C1 (stereo not given),-0.576% (inactive),
CC1=CC(C)(C)N2C(=O)C3(NCCc4c3[nH]c3ccccc43)c3cc(C)cc1c32 (stereo not given),,2330 nM (active)
CCOCCOc1cc(NCc2ccccc2)c2ncn(C(C)C)c2c1,-2.32% (inactive),
CCN(CC)CCCNC(=O)c1cn(C)c(=O)c2c1c1ccccc1n2C,4.64% (inactive),
COc1ccc(Cl)cc1NC(=O)CSc1nc(=O)n(CCN(C)C)c2c1CCCC2,-2.67% (inactive),
Cc1nc(C(=O)N2CCC(n3nccc3NC(=O)Nc3ccccc3Cl)CC2)cs1,-1.86% (inactive),
COc1cccc(C2CC(c3ccc(C)cc3)n3ncnc3N2)c1 (stereo not given),0.394% (inactive),
COc1ccc(-n2nnnc2SCC(=O)Nc2nnc(C)s2)cc1,-0.427% (inactive),
Cc1ccc(S(=O)(=O)N(C)c2ccc(OC(=O)c3ccc(=O)[nH]c3)cc2)cc1,-0.512% (inactive),
COc1ccccc1CNC(=O)CCn1c(=O)oc2ccccc21,-0.71% (inactive),
Cc1cc2c(cc1S(=O)(=O)Nc1ccc(F)cc1)n(C)c(=O)c(=O)n2C,-0.472% (inactive),
COc1ccc(Nc2nc(-c3ccccc3)c(C(=O)Nc3cccnc3)s2)cc1,6.98% (inactive),
COC(=O)CSc1nc(N2CCOCC2)c2c(c1C#N)CCCC2,-0.658% (inactive),

SMILES,activity (protection),Potency
CC1Cc2nc(SCC(=O)N3CCCC3)n(C)c(=O)c2S1 (stereo not given),-2.11% (inactive),
Cc1ccc(NC(=O)CS(=O)Cc2nc(-c3ccc(C)cc3)oc2C)cc1 (stereo not given),-1.52% (inactive),
CC(C)C[C@H]1CN([C@@H](CC(C)C)CN2CCCC2CN2C(=S)NC[C@@H]2Cc2ccc(O)cc2)C(=S)N1CC1CCCCC1 (stereo not given in full),-0.649% (inactive),
COc1ccc(CNC(=O)C2CCC(CNS(=O)(=O)c3ccc(C)cc3)CC2)cc1 (stereo not given),-1.42% (inactive),
COc1ncnc(NS(=O)(=O)c2ccc(N)cc2)c1OC,0.0309% (inactive),
COc1ccc(/C=C/C(=O)Nc2ccccc2Cl)cc1S(=O)(=O)N1CCOCC1,-0.626% (inactive),
CCOC(=O)C(CC)n1cnc2c(nnn2-c2ccccc2)c1=O (stereo not given),0.222% (inactive),
CSc1ccccc1OCc1cc(C(=O)NCCCn2nc(C)cc2C)no1,-1.8% (inactive),
COc1cc(C(=O)N/N=C(\Cc2ncc[nH]2)c2ccccc2)cc(OC)c1OC,1.36% (inactive),
Cc1ccc(N2C(=O)c3ccccc3C2(O)c2ccccc2)cc1 (stereo not given),-0.943% (inactive),
O=c1[nH]c(SCc2cccc(Cl)c2)nc2ccccc12,1.77% (inactive),
COc1cc(CCC(=O)OCC(=O)Nc2ccc(C)cc2Br)cc(OC)c1OC,-1.19% (inactive),
Cc1ccccc1OCCC(=O)NNC(=O)c1ccccc1F,-0.207% (inactive),
C[C@@H]1O[C@@H](O[C@@H]2C(=O)c3c(O)cc(O)cc3O[C@H]2c2ccc(O)c(O)c2)[C@H](O)[C@H](O)[C@H]1O,-0.724% (inactive),
COc1ccc(CCN=c2c([N+](=O)[O-])nn(-c3cccc(C)c3)n2O)cc1OC,-2.53% (inactive),
CCN(CC)CCCn1c2c(c(SCC(=O)Nc3cccc4ccccc34)nc1=O)CCC2,-1.93% (inactive),
Cc1ccc2cccc(OCCCOc3ccccc3CO)c2n1,1.21% (inactive),
O=C(COc1cccc2ccccc12)NNC(=O)c1cnccn1,-1.17% (inactive),
Cc1cccc(NC(=O)C2CCCN(S(=O)(=O)c3ccc4[nH]c(=O)ccc4c3)C2)c1 (stereo not given),-1.13% (inactive),
CCOc1ncccc1C(=O)NCc1ccccc1Cl,1.05% (inactive),
